Test results as given in PubChem BioAssay.
Measured potencies and affinities stand elsewhere. Inconclusive results are not listed. The source made the active and inactive calls. Unless noted, how the calls were made is not given here.

Tests used:
[1] = RMG-1 ovarian cancer cell viability loss – cherry-pick, dose response (AID 687029;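 active means signal drop whose fitted half-maximal concentration is at most twice the top valid dose, in every test run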;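 further: cells exposed to compound for 96 hours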)
[2] = IOSE-T80 viability loss, PAX8-independent line – cell-based, cherry-pick, selectivity assay for PAX8 inhibitor project, dose response (AID 687032;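 active means fitted half-maximal concentration for viability loss no higher than twice the top valid dose, in every repeat run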;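 further: cells exposed to compound for 96 h before reading; 0% = neutral control wells and -100% = 2 µM mitoxantrone kill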)
[3] = general cell-killing toxicity readout – plate reader, dry powder samples, cytotoxicity control for PAX8 inhibitor project, dose response (AID 743021)
[4] = CMV-driven luciferase expression suppression in HEK293 – cell-based, luminescence, dry powder, counter-screen for Pax8 inhibitor project, dose response (AID 743020;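 active means signal-lowering compounds whose fitted half-maximal concentration is at or below twice the top tested dose in every run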;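 further: HEK293 cells stably expressing the CMV luciferase reporter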)
[5] = A2780 cell killing – plate reader, dry powder samples, cytotoxicity control, dose response (AID 743046);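 further: 0% = neutral control wells and -100% = cytotoxic reference compound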
[6] = OVCAR8 cell viability loss – plate reader, dry powder samples, PAX8 project, dose response (AID 743197)
[7] = IGROV1 cell killing – plate reader, dry powder samples, PAX8 inhibitor project, dose response (AID 743043);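 further: more negative means fewer viable cells or more cytotoxicity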
[8] = OVCAR-3 cell viability loss – plate reader, dry powder samples, PAX8 inhibitor project, dose response (AID 743044); settings: max activity: at 35 µM, active compounds read low unless noted
[9] = toxicity toward immortalized ovarian surface epithelium – cell-based, plate reader, dry powder samples, cytotoxicity control for PAX8 inhibitor project, dose response (AID 743045);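 further: 0% = neutral control median and -100% = positive control median; more negative values mean more cell killing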

C=C1C(=O)O[C@@H]2C[C@@H](C)[C@@H]3C=CC(=O)[C@@]3(C)[C@@H](OC(C)=O)[C@H]12
inactive: outcome [1] | outcome [2] | outcome [3]

CCC1(O)C(=O)OCc2c1cc1n(c2=O)Cc2cc3c(N)cccc3nc2-1 (stereo not drawn)
inactive: outcome [1] | outcome [2] | outcome [3]

N#Cc1cccc(-c2ccc(C3[C@@H]4CN(C(=O)C5CC5)C[C@H]3N4)cc2)c1 (stereo partly drawn)
inactive: outcome [1] | outcome [2] | outcome [3]

C=CCNC(=S)N/N=C(\C)c1ccccn1
inactive: outcome [1] | outcome [2] | outcome [3]

CCS(=O)(=O)c1ncc(Cl)c(C(=O)Nc2ccc(S(=O)(=O)N3CCCC(C)C3)cc2)n1 (stereo not drawn)
inactive: outcome [1] | outcome [2] | outcome [3]

COc1ccc(S(=O)(=O)N2CCCCN3[C@H](CO)[C@H](c4ccc(C#CC(C)C)cc4)[C@H]3C2)cc1
inactive: outcome [1] | outcome [2] | outcome [4] | outcome [5] | outcome [6]

COc1cc(OC)c(NC2=CC(=O)C(=O)c3ccccc32)cc1Cl
inactive: outcome [1] | outcome [2] | outcome [3]

Cc1[nH]c2ccccc2c(=O)c1C(=O)/C=C/c1ccccc1
inactive: outcome [1] | outcome [2] | outcome [3]

Cc1ccc(S(=O)(=O)Nc2ccc3c(c2)C(=O)N([C@H](C)CO)C[C@H](C)[C@@H](CN(C)Cc2ccc(C(F)(F)F)cc2)OCCCC[C@H](C)O3)cc1
inactive: outcome [1] | outcome [2] | outcome [3]

CC(C)N1CCc2c(sc(NC(=O)c3ccc([N+](=O)[O-])o3)c2C(N)=O)C1
inactive: outcome [1] | outcome [2] | outcome [3]

COc1ccc(OC)c(-c2nnc3n2N=C(c2ccc(OC)c(OC4CCOC4)c2)CS3)c1 (stereo not drawn)
inactive: outcome [1] | outcome [2] | outcome [3]

COc1ccccc1-n1cc([C@@H]2C[C@H]3CN(c4ccccc4)C(=O)[C@]34CCCN24)cn1
inactive: outcome [1] | outcome [2] | outcome [3]

Oc1c(I)cc(I)c2cccnc12
inactive: outcome [1] | outcome [2] | outcome [3]

Oc1ccc(N=Nc2ccccc2C(F)(F)F)c2cccnc12
inactive: outcome [1] | outcome [2] | outcome [3]

C#CCN(C[C@@H]1[C@@H](OC(=O)Nc2cccs2)[C@@H](OC(=O)Nc2cccs2)Cn2c(=O)ccc(=O)n21)S(=O)(=O)c1ccc(C)cc1
inactive: outcome [1] | outcome [2] | outcome [3]

CCOc1ccc(CCN2C(=S)N([C@@H](Cc3ccc(O)cc3)CN3CCC[C@@H]3CN3C(=S)NC[C@@H]3CC(C)C)C[C@@H]2Cc2ccc(O)cc2)cc1
inactive: outcome [1] | outcome [2] | outcome [3]

COc1ccc(S(=O)(=O)Nc2ccc3c(c2)C(=O)N([C@@H](C)CO)C[C@H](C)[C@H](CN(C)Cc2ccc(C(F)(F)F)cc2)OCCCC[C@H](C)O3)cc1
inactive: outcome [1] | outcome [2] | outcome [4] | outcome [5] | outcome [6]

COc1cc(C2C3=C(Nc4ncnn42)c2ccccc2CC3)cc(OC)c1OC (stereo not drawn)
inactive: outcome [1] | outcome [2] | outcome [3]

N#C[C@H]1[C@@H](c2ccc(C#Cc3ccc(F)cc3)cc2)[C@H](CO)N1C(=O)Nc1ccc(F)cc1
inactive: outcome [1] | outcome [2] | outcome [4] | outcome [6]

CC1CCN(CCc2nc3cc(NS(=O)(=O)c4ccccc4)ccc3n2C)CC1
inactive: outcome [1] | outcome [2] | outcome [3]

CNC[C@@H](CC1CCCCC1)NC[C@H](CC(C)C)NCCc1cccc(C(F)(F)F)c1
inactive: outcome [1] | outcome [2] | outcome [3]

C=C1C(=O)[C@]23C[C@H]1CCC2[C@]1(C)CCC[C@@](C)(C(=O)O)C1C[C@@H]3O (stereo partly drawn)
inactive: outcome [1] | outcome [2] | outcome [3]

COC(=O)c1ccccc1-c1c2ccc(=N)cc-2oc2cc(N)ccc12
inactive: outcome [1] | outcome [2] | outcome [3]

CCOc1ccccc1C1C2=C(COC2=O)Nc2cc3c(cc21)OCO3 (stereo not drawn)
inactive: outcome [1] | outcome [2] | outcome [3]

N#Cc1c(N)n(C2OC(CO)C(O)C2O)c2ncnc(N)c12 (stereo not drawn)
inactive: outcome [1] | outcome [2] | outcome [3]

Cc1ccc(C(=O)c2cc([N+](=O)[O-])ccc2N2CCCCC2)cc1
inactive: outcome [1] | outcome [2] | outcome [3]

CC(=O)NC(c1ccc2ccccc2c1)c1ccc2cccnc2c1O (stereo not drawn)
inactive: outcome [1] | outcome [2] | outcome [3]

COc1cc(/C=N/NS(=O)(=O)c2ccc(C)cc2)ccc1OCc1cccc(C(=O)O)c1
inactive: outcome [1] | outcome [2] | outcome [3]

C=CC(=O)N=c1sc2ccccc2n1-c1ccccc1
inactive: outcome [1] | outcome [2] | outcome [3]

O=C(CCCN1C(=O)/C(=C\c2cccc(Br)c2)SC1=S)Nc1cccnc1
inactive: outcome [1] | outcome [2] | outcome [3]

Cc1cc(NC(=O)c2ccc([N+](=O)[O-])o2)ccc1NC(=O)c1ccco1
inactive: outcome [1] | outcome [2] | outcome [3]

CCN1CCN(Cc2ccc(NC(=O)c3cc(NC(=O)C(=O)c4c[nH]c5ccccc45)cc(OC)c3)cc2C(F)(F)F)CC1
inactive: outcome [1] | outcome [2] | outcome [3]

NC(=O)c1ccsc1NC(=O)c1ccc([N+](=O)[O-])o1
inactive: outcome [1] | outcome [2] | outcome [3]

CS(=O)(=O)c1ncc(Cl)c(C(=O)Nc2ccc3ccccc3c2)n1
inactive: outcome [1] | outcome [2] | activity change, negative = cytotoxicity [3] 1.87% [at 8 µM]

CCOC(=O)c1cnc2ccc(C(=O)OC)cc2c1Nc1ccc(C(=O)O)cc1
inactive: outcome [1] | outcome [2] | outcome [3]

Cn1nnnc1Sc1ncnc2scc(-c3cccc(F)c3)c12
inactive: outcome [1] | outcome [2] | outcome [3]

CC(C)C(=O)N1CCN(c2ccc(NC(=O)c3ccc([N+](=O)[O-])o3)cc2)CC1
inactive: outcome [1] | outcome [2] | outcome [3]

Cn1cc(C2=C(c3ccc(Cl)cc3Cl)C(=O)NC2=O)c2ccccc21
inactive: outcome [1] | outcome [2] | outcome [3]

C[C@H]1CCCCO[C@H](CN(C)C(=O)Nc2ccc(C(F)(F)F)cc2)[C@@H](C)CN([C@@H](C)CO)C(=O)c2cc(NS(=O)(=O)c3ccc(Cl)cc3)ccc2O1
inactive: outcome [1] | outcome [2] | outcome [3]

Cc1ccc(S(=O)(=O)N(C)C[C@@H]2Oc3ccc(NC(=O)Nc4ccc(C(F)(F)F)cc4)cc3CC(=O)N([C@H](C)CO)C[C@@H]2C)cc1
inactive: outcome [1] | outcome [2] | outcome [3]

CN[C@H]1CCc2cc(OC)c(OC)c(OC)c2-c2ccc(OC)c(=O)cc21
inactive: outcome [1] | outcome [2] | outcome [3]

COc1cc(/C=N/NS(=O)(=O)c2ccc(C)cc2)ccc1OCc1ccc(C(=O)O)cc1
inactive: outcome [1] | outcome [2] | outcome [3]

CC(C)(C)OC(=O)NCCCC[C@H](NC(=O)c1[nH]cnc1C(=O)N[C@@H](Cc1ccccc1)C(=O)OC(C)(C)C)C(=O)OC(C)(C)C
inactive: outcome [1] | outcome [2] | outcome [3]

O=C(Nc1ccc([N+](=O)[O-])cc1)Nc1nc(-c2ccc(Cl)s2)cs1
inactive: outcome [1] | outcome [2] | outcome [3]

COc1ccc(C(=O)NN(C)c2nc(C(F)(F)F)nc3ccccc23)cc1
inactive: outcome [1] | outcome [2] | outcome [3]

COc1cc(NC(=O)Cn2ncc(Cl)c(Cl)c2=O)c(C)cc1[N+](=O)[O-]
inactive: outcome [1] | outcome [2] | outcome [3]

Cc1cc(-n2c(SCC(=O)NCCC3=CCCCC3)nc3n[nH]c(C)c3c2=N)ccc1Cl
inactive: outcome [1] | outcome [2] | outcome [3]

Cc1ccc(C)c(CSC2=NCCN2C(=O)Cc2ccc([N+](=O)[O-])cc2)c1
inactive: outcome [1] | outcome [2] | outcome [3]

CCOC(=O)c1cnn(CCOC(=O)c2cccc(F)c2)c1NC(=O)c1cccc(F)c1
inactive: outcome [1] | outcome [2] | outcome [3]

COc1cc(/C=N\NC(=O)c2ccc(-c3ccccc3)cc2)cc(OC)c1OC(C)=O
inactive: outcome [1] | outcome [2] | outcome [3]

COc1cc(-c2cnc3c(NC=O)cc(-c4ccc(C)cc4)cn23)cc(OC)c1OC
inactive: outcome [1] | outcome [2] | outcome [3]

N#CC1(NC(=O)Cn2ncc(Cl)c(Cl)c2=O)CCCCC1
inactive: outcome [1] | outcome [2] | outcome [3]

CC(=O)OC1CCC2(C)C(CCC3C4CC=C(C(C)=O)C4(C)OC(=O)CC32)C1 (stereo not drawn)
inactive: outcome [1] | outcome [2] | outcome [3]

CC[C@@]1(O)C(=O)OCc2c1cc1n(c2=O)Cc2cc3c(N)cccc3nc2-1
inactive: outcome [1] | outcome [2] | outcome [3]

CS(=O)(=O)Nc1ccc2c(c1)[C@@H]1C[C@@H](CC(=O)NCc3ccc(Oc4ccccc4)cc3)O[C@@H](CO)[C@@H]1O2
inactive: outcome [1] | outcome [2] | outcome [3]

C#CCN(C[C@@H]1[C@@H](OC(=O)NCc2ccc(OC)c(OC)c2)[C@@H](OC(=O)NCc2ccc(OC)c(OC)c2)Cn2c(=O)ccc(=O)n21)S(=O)(=O)c1ccc(C)cc1
inactive: outcome [1] | outcome [2] | outcome [3]

Cn1nnnc1Sc1ncnc2scc(-c3cccc4c3sc3ccccc34)c12
inactive: outcome [1] | outcome [2] | outcome [3]

CC(=NNC(=S)N1CCN(C2CCCCCC2)CC1)c1ccccn1
inactive: outcome [1] | outcome [2] | outcome [3]

CC(=NNC(=S)N1CCC1)c1ccccn1
inactive: outcome [1] | outcome [2] | outcome [3]

O=c1c(Cl)c(Cl)cnn1Cc1nnc(-c2ccccc2Br)o1
inactive: outcome [1] | outcome [2] | outcome [3]

C[C@H]1CCCCO[C@H](CN(C)C(=O)Nc2ccc(C(F)(F)F)cc2)[C@@H](C)CN([C@@H](C)CO)C(=O)c2cc(NC(=O)Nc3ccc(F)cc3)ccc2O1
inactive: outcome [1] | outcome [2] | outcome [3] | outcome [7]

CCOCCCNC(=O)c1ccc2c(c1)N=C(CC)c1cc(Br)ccc1S2
inactive: outcome [1] | outcome [2] | outcome [3]

CCC(=O)OCCNc1cc(Sc2nccn2C)c2nonc2c1[N+](=O)[O-]
inactive: outcome [1] | outcome [2] | outcome [3]

C[C@@H]1CCCCO[C@@H](CN(C)CC2CCCCC2)[C@H](C)CN([C@H](C)CO)C(=O)c2cc(NS(=O)(=O)c3ccc(Cl)cc3)ccc2O1
inactive: outcome [1] | outcome [2] | outcome [3]

Cc1ccc(S(=O)(=O)CCC(=O)c2ccc(F)cc2)cc1
inactive: outcome [1] | outcome [2] | outcome [3]

Cc1ccc2nc(C)cc(Nc3ccc([N+](=O)[O-])cc3)c2c1
inactive: outcome [1] | outcome [2] | outcome [3]

O=C(NCCN1C(=O)S/C(=C\c2ccc(OC(F)F)cc2)C1=O)c1cnccn1
inactive: outcome [1] | outcome [2] | outcome [3]

CC(=O)N1CCc2c(sc(NC(=O)c3ccc([N+](=O)[O-])o3)c2C#N)C1
inactive: outcome [1] | outcome [2] | outcome [3]

C[C@@H]1CCCCO[C@@H](CN(C)C(=O)Nc2ccc(F)cc2)[C@H](C)CN([C@@H](C)CO)C(=O)c2cc(NC(=O)Nc3ccc(C(F)(F)F)cc3)ccc2O1
inactive: outcome [1] | outcome [2] | outcome [3] | outcome [7] | max activity [8] -4.11% | outcome [9] | outcome [5] | outcome [6]

C[C@@H]1CN([C@H](C)CO)C(=O)c2cc(NC(=O)CCC(F)(F)F)ccc2O[C@@H](C)CCCCO[C@@H]1CN(C)Cc1ccc(C(F)(F)F)cc1
inactive: outcome [1] | outcome [2] | outcome [3] | outcome [7] | outcome [9]
